This passage reports AC50 and outcome results from PubChem BioAssay (EPA / NIEHS).

For assay [1], the target named is mouse Estrogen Receptor alpha (Era), Esr1 (gene 13982) (UniProt P19785). In words: NVS_NR_mERa: NovaScreen (NVS) Nuclear Receptor Binding Assay for mouse Estrogen Receptor alpha (Era) (AID 2283378).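 Also: hit means loss of bound radioligand signal relative to DMSO.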 The essentials: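 Filter scintillation counts of bound radioligand, measured 18 h post-dose, gave the readout; decreased signal relative to DMSO controls indicated displacement from mouse Era. Primary screen ran in duplicate at 25 uM; active chemicals were retested across concentrations.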
Chain of mouse Estrogen Receptor alpha (Era), Esr1 (gene 13982) (P19785 whole entry, looked up): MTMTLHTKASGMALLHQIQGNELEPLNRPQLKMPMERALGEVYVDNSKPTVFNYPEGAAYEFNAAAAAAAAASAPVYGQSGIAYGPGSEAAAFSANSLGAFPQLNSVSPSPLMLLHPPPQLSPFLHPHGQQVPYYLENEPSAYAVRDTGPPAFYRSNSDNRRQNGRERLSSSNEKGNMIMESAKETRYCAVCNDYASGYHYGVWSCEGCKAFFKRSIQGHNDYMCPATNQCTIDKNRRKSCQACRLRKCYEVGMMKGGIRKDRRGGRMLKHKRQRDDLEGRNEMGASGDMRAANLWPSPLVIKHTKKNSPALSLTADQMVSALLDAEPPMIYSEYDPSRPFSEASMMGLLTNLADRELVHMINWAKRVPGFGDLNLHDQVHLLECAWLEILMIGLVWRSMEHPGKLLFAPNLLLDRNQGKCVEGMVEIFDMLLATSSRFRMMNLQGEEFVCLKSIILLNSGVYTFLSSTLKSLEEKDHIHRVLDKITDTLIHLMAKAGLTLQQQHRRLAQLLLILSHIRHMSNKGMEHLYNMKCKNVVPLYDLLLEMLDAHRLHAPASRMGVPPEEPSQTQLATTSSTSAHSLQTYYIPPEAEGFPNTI

For assay [2], the target named is Estrogen receptor (Homo sapiens) (UniProt P03372). Description: OT_ERa_GFPERaERE_0480: Odyssey Thera (OT) 8-hour HeLa Transcription Induction Assay for Estrogen Receptor (AID 2283381; active = hit-call score of the fitted dose curve at least 0.9, where 1 is the maximum; inactive = score below 0.9). The essentials:
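HeLa cells dosed with compound and imaged by fluorescence microscopy at 8 h; GFP induction from an ERE reporter quantified by high-content image analysis and fitted as gain of signal against DMSO baseline.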

The target is the same in assay [3]. In words: OT_ERa_GFPERaERE_0120: Odyssey Thera (OT) 2-hour HeLa Transcription Induction Assay for Estrogen Receptor (AID 2283382). In short, it runs like this:
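HeLa cells were dosed with test chemical and read 2 hours later for GFP-ERα/ERE-linked fluorescent protein induction by fluorescence microscopy. Gain-of-signal was fitted relative to DMSO baseline, quantified by high content image analysis.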

Assay [4] has as its target Retinoic acid receptor RXR-alpha (Homo sapiens) (UniProt P19793). Description: OT_NURR1_NURR1RXRa_0480: Odyssey Thera (OT) 8-hour HEK293T Protein Complementation Assay for Nurr1/retinoid X receptor (RXR) (AID 2283385). The essentials:
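HEK293T cells expressing Nurr1 and RXRα fused to reporter fragments were dosed with compound for 8 hours. Complex formation was read as fluorescence intensity and analysed as gain of signal against DMSO as baseline.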

For assay [5], the target named is Agonist Androgen Response Element (ARE), AR (gene 367) (UniProt P10275). In words: OT_AR_ARELUC_AG_1440: Odyssey Thera (OT) 24-hour CHO-K1 Luciferase Assay for Agonist Androgen Response Element (ARE) (AID 2283379). The essentials:
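Agonist mode, 24 h exposure in CHO-K1 ARE-luciferase cells; values reflect luminescence induction over vehicle.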

In assay [6] the target is Estrogen receptor beta (Homo sapiens) (UniProt Q92731). Description: OT_ER_ERbERb_1440: Odyssey Thera (OT) 24-hour HEK293T Protein-Complementation Assay for Estrogen Receptor-beta/-beta Homodimer (AID 2283380).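 Also: fluorescence gain from ER beta LBD homodimer complementation read by laser scanning cytometry; scored as signal increase over DMSO baseline for both agonists and antagonists.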 The essentials: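 Fluorescence increase, nuclear for agonists or whole-cell for antagonists, relative to DMSO vehicle, quantified by laser scanning cytometer after fixation and Draq5 staining. Readout from 24 h treatment of HEK293T cells carrying complementation-paired ER beta LBD (aa 310-547).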
Chain of Estrogen receptor beta (Homo sapiens) (Q92731 whole entry, looked up, the tested form may be a part): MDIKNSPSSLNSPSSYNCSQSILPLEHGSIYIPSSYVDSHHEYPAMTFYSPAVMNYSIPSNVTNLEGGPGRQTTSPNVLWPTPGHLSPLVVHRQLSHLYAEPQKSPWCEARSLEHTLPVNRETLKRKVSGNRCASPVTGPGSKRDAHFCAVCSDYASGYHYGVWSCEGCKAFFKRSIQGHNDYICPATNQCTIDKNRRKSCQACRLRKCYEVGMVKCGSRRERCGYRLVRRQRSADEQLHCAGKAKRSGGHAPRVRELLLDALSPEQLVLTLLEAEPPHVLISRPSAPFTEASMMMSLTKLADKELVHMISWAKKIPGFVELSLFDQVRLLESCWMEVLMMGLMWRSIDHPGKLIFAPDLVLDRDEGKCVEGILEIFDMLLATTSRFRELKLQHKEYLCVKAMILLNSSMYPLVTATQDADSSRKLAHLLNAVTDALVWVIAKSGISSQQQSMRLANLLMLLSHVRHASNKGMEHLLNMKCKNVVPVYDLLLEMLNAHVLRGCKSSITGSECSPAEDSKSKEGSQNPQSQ

Assay [7] deals with Bile acid receptor (Homo sapiens) (UniProt Q96RI1). Description: OT_FXR_FXRSRC1_0480: Odyssey Thera (OT) 8-hour HEK293T Protein-Complementation Assay for Farnesoid X receptor/SRC-1 Co-activator (AID 2283383). In short, it runs like this: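 HEK293T cells expressing FXR and SRC-1 fused to reporter fragments were dosed with compound for 8 h; fluorescence from the reconstituted reporter marked co-activator recruitment. Gain of signal was fitted against the DMSO baseline.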
Chain of Bile acid receptor (Homo sapiens) (Q96RI1 whole entry, looked up, the tested form may be a part): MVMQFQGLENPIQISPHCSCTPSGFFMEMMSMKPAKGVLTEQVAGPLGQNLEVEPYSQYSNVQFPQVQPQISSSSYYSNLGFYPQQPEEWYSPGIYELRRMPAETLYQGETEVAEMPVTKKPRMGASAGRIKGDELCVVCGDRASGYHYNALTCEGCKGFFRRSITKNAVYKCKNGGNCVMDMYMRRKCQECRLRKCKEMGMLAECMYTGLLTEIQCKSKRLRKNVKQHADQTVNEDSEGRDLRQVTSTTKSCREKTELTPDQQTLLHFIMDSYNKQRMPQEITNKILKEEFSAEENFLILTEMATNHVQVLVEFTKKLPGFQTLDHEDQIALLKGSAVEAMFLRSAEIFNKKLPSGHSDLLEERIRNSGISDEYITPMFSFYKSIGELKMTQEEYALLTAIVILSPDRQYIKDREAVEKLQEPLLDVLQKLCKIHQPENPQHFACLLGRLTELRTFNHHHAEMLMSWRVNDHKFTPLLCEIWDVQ

The target is the same in assay [8]. In words: OT_FXR_FXRSRC1_1440: Odyssey Thera (OT) 24-hour HEK293T Protein-Complementation Assay for Farnesoid X receptor/SRC-1 Co-activator (AID 2283384). In short, it runs like this: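 HEK293T cells were dosed with compound and read 24 h later by fluorescence intensity from protein-fragment complementation reporting FXR/SRC-1 co-activator interaction. Gain of signal was fitted relative to DMSO negative control as baseline.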

Assay [9] deals with Retinoic acid receptor RXR-alpha (Homo sapiens) (UniProt P19793). In words: OT_NURR1_NURR1RXRa_1440: Odyssey Thera (OT) 24-hour HEK293T Protein Complementation Assay for Nurr1/retinoid X receptor (RXR) (AID 2283386). In short, it runs like this:
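HEK293T cells were dosed with compound and read 24 h later by fluorescence intensity in a protein-fragment complementation format, where Nurr1–RXRα interaction reconstitutes a split reporter. Activity was fitted as gain of signal relative to DMSO baseline.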

Assay [10] deals with Peroxisome proliferator-activated receptor gamma (Homo sapiens) (UniProt P37231). Description: OT_PPARg_PPARgSRC1_0480: Odyssey Thera (OT) 8-hour Protein-Complementation Assay for Peroxisome Proliferator-activated Receptor Gamma / SRC-1 Co-activator (AID 2283387).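 Also: nuclear to cytoplasmic split Venus YFP fluorescence ratio reporting PPARg SRC-1 interaction.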 The essentials: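 Split-YFP (IFP1/IFP2) PPARg/SRC-1 reporter, HEK293T, 37 °C, 5% CO2; 8 h compound; formaldehyde fix + Draq5; high-content imaging, N/C ratio, ≥350 cells/image, positive direction vs DMSO.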
Chain of Peroxisome proliferator-activated receptor gamma (Homo sapiens) (P37231 whole entry, looked up): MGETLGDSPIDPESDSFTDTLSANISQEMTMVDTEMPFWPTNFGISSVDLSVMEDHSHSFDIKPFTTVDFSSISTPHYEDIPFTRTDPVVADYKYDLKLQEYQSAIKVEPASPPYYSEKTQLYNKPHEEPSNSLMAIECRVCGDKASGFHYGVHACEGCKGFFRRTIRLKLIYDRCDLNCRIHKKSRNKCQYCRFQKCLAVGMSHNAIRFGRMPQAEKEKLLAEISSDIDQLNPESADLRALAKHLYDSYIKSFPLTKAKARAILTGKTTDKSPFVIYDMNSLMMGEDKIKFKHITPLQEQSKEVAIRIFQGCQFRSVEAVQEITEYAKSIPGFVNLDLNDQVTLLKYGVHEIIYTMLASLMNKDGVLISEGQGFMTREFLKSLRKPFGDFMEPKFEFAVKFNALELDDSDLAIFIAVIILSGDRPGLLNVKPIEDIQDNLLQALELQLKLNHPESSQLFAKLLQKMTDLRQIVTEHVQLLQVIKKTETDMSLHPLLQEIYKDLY

Structures are written as SMILES. Several values for one entry are separate records, joined by “and”; a condition that tells them apart may be missing. Equal values may be shown once. Records with an inconclusive call do not appear. The source holds several records for some structures; these can differ, active in one and inactive in another. Activity calls are given as the source filed them. The calls were made as follows, unless noted: active = hit-call score of the fitted dose curve at least 0.9, where 1 is the maximum; inconclusive = response in the unintended direction; inactive = score below 0.9.

Chain of Agonist Androgen Response Element (ARE), AR (gene 367) (P10275 whole entry, looked up): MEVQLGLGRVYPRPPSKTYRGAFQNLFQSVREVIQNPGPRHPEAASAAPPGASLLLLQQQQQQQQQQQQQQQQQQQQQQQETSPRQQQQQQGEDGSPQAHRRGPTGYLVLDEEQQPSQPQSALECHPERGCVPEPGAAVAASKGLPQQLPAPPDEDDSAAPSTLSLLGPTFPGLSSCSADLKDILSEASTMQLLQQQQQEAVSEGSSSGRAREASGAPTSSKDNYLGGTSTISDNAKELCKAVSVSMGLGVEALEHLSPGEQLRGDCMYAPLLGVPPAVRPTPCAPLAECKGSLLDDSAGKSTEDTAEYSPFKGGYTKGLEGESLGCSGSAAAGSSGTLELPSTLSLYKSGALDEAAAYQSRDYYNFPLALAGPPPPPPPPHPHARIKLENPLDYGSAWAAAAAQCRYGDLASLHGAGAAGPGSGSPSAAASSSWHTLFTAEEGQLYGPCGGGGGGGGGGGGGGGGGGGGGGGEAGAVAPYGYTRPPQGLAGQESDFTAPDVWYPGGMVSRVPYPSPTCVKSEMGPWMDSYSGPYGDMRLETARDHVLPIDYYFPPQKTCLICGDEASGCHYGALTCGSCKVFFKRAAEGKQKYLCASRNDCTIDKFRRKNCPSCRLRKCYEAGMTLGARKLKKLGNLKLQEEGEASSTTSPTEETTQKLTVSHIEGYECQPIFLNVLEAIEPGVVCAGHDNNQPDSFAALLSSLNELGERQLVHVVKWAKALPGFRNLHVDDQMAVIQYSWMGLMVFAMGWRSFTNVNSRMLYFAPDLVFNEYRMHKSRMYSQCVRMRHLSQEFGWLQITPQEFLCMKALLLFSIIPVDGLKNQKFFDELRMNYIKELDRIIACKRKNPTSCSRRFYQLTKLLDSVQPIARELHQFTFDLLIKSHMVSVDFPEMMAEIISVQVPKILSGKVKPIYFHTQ
Chain of Estrogen receptor (Homo sapiens) (P03372 whole entry, looked up): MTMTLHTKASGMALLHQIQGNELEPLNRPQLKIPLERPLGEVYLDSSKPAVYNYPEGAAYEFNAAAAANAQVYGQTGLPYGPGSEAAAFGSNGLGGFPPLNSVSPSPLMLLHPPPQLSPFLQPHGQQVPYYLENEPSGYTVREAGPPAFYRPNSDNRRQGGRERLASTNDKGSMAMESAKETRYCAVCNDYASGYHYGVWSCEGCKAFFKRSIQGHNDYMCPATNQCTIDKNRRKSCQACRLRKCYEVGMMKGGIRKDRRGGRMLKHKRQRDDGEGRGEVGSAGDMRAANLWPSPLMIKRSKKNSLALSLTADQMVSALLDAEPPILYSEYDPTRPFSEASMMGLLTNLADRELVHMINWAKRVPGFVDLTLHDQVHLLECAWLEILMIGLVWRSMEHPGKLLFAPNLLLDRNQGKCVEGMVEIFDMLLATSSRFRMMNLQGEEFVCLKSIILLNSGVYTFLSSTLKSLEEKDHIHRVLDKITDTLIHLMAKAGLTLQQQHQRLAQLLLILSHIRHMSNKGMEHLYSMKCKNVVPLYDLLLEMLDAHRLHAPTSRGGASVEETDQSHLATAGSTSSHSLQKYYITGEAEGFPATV
Chain of Retinoic acid receptor RXR-alpha (Homo sapiens) (P19793 whole entry, looked up, the tested form may be a part): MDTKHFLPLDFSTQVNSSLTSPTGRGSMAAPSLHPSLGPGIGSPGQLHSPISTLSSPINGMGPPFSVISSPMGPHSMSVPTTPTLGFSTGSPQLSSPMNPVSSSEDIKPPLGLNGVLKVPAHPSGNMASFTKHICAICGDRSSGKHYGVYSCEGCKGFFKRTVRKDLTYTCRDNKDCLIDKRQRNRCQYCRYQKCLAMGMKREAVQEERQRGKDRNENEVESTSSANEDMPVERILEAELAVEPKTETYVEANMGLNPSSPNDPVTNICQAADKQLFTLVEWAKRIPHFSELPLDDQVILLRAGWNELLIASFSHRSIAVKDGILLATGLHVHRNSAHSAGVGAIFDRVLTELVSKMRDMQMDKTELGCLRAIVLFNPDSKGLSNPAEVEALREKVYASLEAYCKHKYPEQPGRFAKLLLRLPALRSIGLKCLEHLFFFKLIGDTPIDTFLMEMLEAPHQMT

In general, AC50 refers to the concentration at which the activity in the assay is half-maximal. On to `CC(C)OC(=O)Nc1ccccc1`, for which the AC50 in assay [1] is 5.18 µM (active). Moreover, the result in assay [2], in assay [3] and in assay [4] was inactive.
With `CCC(=O)C(CC(C)N(C)C)(c1ccccc1)c1ccccc1` (configuration not stated), the outcome in assay [5], in assay [6], in assay [2], in assay [3], in [7] and in [8] was inactive. Besides, the outcome in assay [4], in [9] and in assay [10] was inactive.
For the molecule `COP(=O)(OC)O/C(=C\Cl)c1cc(Cl)c(Cl)cc1Cl`, the molecule was called inactive in [1], in assay [2], in assay [3], in assay [7], in assay [8] and in assay [9]. Also, the AC50 in assay [4] is 4.45 µM (active).
Consider `C=C(C)C(=O)[O][Sn]([CH2]CCC)([CH2]CCC)[CH2]CCC`, for which the AC50 in assay [1] is 9.68 µM (active); in assay [3] it was 0.772 µM (active). In addition, the outcome in assay [6], in [2] and in assay [8] was inactive.
As for `c1cc[c]([Hg][c]2ccccc2)cc1`, the result in assay [5], in [6], in assay [2], in [3] and in assay [10] was inactive. Also, the AC50 in assay [7] was 29 µM (active); in assay [8] it was 51.6 µM (active); in assay [4], 29.7 µM (active); in assay [9], 63.4 µM (active).
As to `CC(=O)[O][Hg][c]1ccccc1`, the result in [5] and in assay [6] was inactive. The AC50 in [2] is 4.11 µM (active); in assay [3], 12 µM (active); in assay [8], 0.2 µM (active); in assay [9], 0.266 µM (active).
Take `Oc1ccc(-c2ccccc2)cc1`: the AC50 in [1] was 17.7 µM (active); in assay [6] it was 11.8 µM (active); in [7] it was 33.3 µM (active); in assay [8], 33.3 µM (active); in assay [9], 50 µM (active). The molecule was classed as inactive in assay [4].
Regarding `CC(C)(c1ccc(OCC2CO2)cc1)c1ccc(OCC2CO2)cc1` (configuration not stated), the molecule was called inactive in assay [5], in [6], in assay [2], in assay [3] and in assay [4].
As for `CCOP(=S)(OCC)Oc1nc(Cl)c(Cl)cc1Cl`, the outcome in assay [1], in [5], in assay [6], in assay [2], in [3] and in assay [9] was inactive. In assay [10], the call was inactive. In addition, the AC50 is 35.1 µM (active) in [7]; 76.4 µM (active) in [8]; 83.4 µM (active) and 71 µM (active) in assay [4]; 85.3 µM (active) in [9].
